Reference: PubChem BioAssay (NCATS)
Records with an inconclusive call do not appear. The source made the active and inactive calls. Calls follow the shape of the dose curve; as a rule, active = well fitted curve in the direction sought with a large enough effect; inconclusive = small, poorly fitted or top-dose-only effect, or another doubt; inactive = no such curve, though single readings can be large; an effect the other way counts as inactive or inconclusive.

Tests used:
[1] = qHTS of pediatric cancer cell lines to identify multiple opportunities for drug repurposing: Primary screen for TC32 cells (AID 1347089); also: nearly all actives have a fitted effect of over 60% in size; also: potency is read from the fitted curve at half-maximal effect; as to activity change, negative = cytotoxic: % is scaled to controls: 0 for no effect and ±100 for the full control effect
How it was run: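 qHTS, TC32, 48 h drug treatment, CellTiter-Glo luminescence as a proxy for metabolically active cells; primary top concentration 46 µM (MIPE 11-pt, NPC 8-pt); confirmatory 11-pt.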

[2] = qHTS of pediatric cancer cell lines to identify multiple opportunities for drug repurposing: Primary screen for DAOY cells (AID 1347090);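 also: series mostly up to about 46 µM; plate controls were DMSO for no effect and bortezomib for full effect; nearly all actives have a fitted effect of over 55% in size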
How it was run: (§1)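 Cell viability, CellTiter-Glo luminescence; 500-1,000 cells/well, 8- or 11-point titration, 48 h compound exposure at 37 degrees C, 5% CO2. Controls: DMSO neutral, bortezomib 2.3 µM final as positive.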

[3] = qHTS of pediatric cancer cell lines to identify multiple opportunities for drug repurposing: Primary screen for SJ-GBM2 cells (AID 1347091);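 also: plate controls were DMSO neutral control for no effect and bortezomib for full effect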
How it was run: as §1

[4] = qHTS of pediatric cancer cell lines to identify multiple opportunities for drug repurposing: Primary screen for A673 cells (AID 1347092); also: nearly all actives have a fitted effect of over 45% in size; also: potency is read from the fitted curve at half-maximal effect; as to activity change, negative = cytotoxic: % is scaled to controls: 0 for no effect and ±100 for the full control effect
How it was run: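 Luminescence from CellTiter-Glo, taken after 15 min at room temperature, served as the proxy for metabolically active cells following 48 h treatment. Both potency and efficacy were taken from curves fitted to the titration data.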

[5] = qHTS of pediatric cancer cell lines to identify multiple opportunities for drug repurposing: Primary screen for SK-N-MC cells (AID 1347093); also: potency is read from the fitted curve at half-maximal effect;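 as to activity change, negative = cytotoxic: series mostly up to about 46 µM; plate controls were DMSO neutral control for no effect and bortezomib for full effect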
How it was run: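 Metabolically active cells were quantified by ATP-dependent luminescence (CellTiter-Glo, 15 min at room temperature) following 48 h treatment. Cells had been plated at 500-1,000 per well and settled for 5 h beforehand.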

[6] = qHTS of pediatric cancer cell lines to identify multiple opportunities for drug repurposing: Primary screen for NB-EBc1 cells (AID 1347095); also: potency is read from the fitted curve at half-maximal effect;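 as to activity change, negative = cytotoxic: plate controls were DMSO neutral control for no effect and bortezomib for full effect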
How it was run: (§2)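 CRCs from 8- or 11-point titrations (lowest final 0.59 nM NPC, 0.78 nM MIPE). Cell viability: CellTiter-Glo after 48 h incubation, 15 min room-temperature development, luminescence imaging.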

[7] = qHTS of pediatric cancer cell lines to identify multiple opportunities for drug repurposing: Primary screen for U-2 OS cells (AID 1347096);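 also: plate controls were DMSO wells for no effect and bortezomib positive control wells for full effect; nearly all actives have a fitted effect of over 50% in size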
How it was run: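 Cells (500-1,000/well) rested 5 h, then received compounds for 48 h; metabolically active cells were measured by CellTiter-Glo luminescence. Final concentrations spanned up to 46 µM (MIPE, 11-point) or 0.59 nM-46 µM (NPC, 8-point) in primary screens, 11-point in follow-ups.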

[8] = qHTS of pediatric cancer cell lines to identify multiple opportunities for drug repurposing: Primary screen for BT-37 cells (AID 1347094); also: potency is read from the fitted curve at half-maximal effect;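 as to activity change, negative = cytotoxic: series mostly up to about 57 µM; plate controls were DMSO for no effect and bortezomib for full effect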
How it was run: as §2

NC(=O)N/N=C/c1ccc([N+](=O)[O-])o1
inactive: Potency [1] | Potency [2] | Potency [3] | Potency [5] | Potency [6] | Potency [7]
active: Potency [4] 48.6 µM

CCCCN(CCCC)CCCOC(=O)c1ccc(N)cc1
inactive: Potency [1] | Potency [2] | Potency [3] | Potency [4] | Potency [5] | Potency [6] | Potency [7]

NCC(=O)CCC(=O)O
inactive: Potency [1] | Potency [2] | Potency [3] | Potency [4] | Potency [5] | Potency [8] | Potency [6] | Potency [7]

O=C1O[C@H](CO)[C@@H](O)[C@H](O)[C@H]1O
inactive: Potency [1] | Potency [2] | Potency [3] | Potency [4] | Potency [5] | Potency [6] | Potency [7]

Cc1ncc([N+](=O)[O-])n1CC(O)CCl (stereo not given)
inactive: Potency [1] | Potency [2] | Potency [3] | Potency [4] | Potency [5] | Potency [8] | Potency [6] | Potency [7]

CC(=O)CCC(=O)O
inactive: Potency [1] | Potency [2] | Potency [3] | Potency [4] | Potency [5] | Potency [6] | Potency [7]

CC1(C)CO[C@@H](CC(=O)O)CN1
inactive: Potency [1] | Potency [2] | Potency [3] | Potency [4] | Potency [5] | Potency [6] | Potency [7]

CN1[C@@H]2CC[C@H]1CC(OC(=O)C(O)c1ccccc1)C2 (stereo not given in full)
inactive: Potency [1] | Potency [2] | Potency [3] | Potency [4] | Potency [5] | Potency [6] | Potency [7]

CN1CCOC(c2ccccc2)c2ccccc2C1 (stereo not given)
inactive: Potency [1] | Potency [2] | Potency [3] | Potency [4] | Potency [5] | Potency [8] | Potency [6] | Potency [7]

O=c1[nH]c(=O)c2[nH]c(=O)[nH]c2[nH]1
inactive: activity change, negative = cytotoxic [1] -9.56% [at 9.17 µM] | activity change, negative = cytotoxic [2] -3.8% [at 9.22 µM] | activity change, negative = cytotoxic [3] 1.34% [at 9.22 µM] | activity change, negative = cytotoxic [4] -14.8% [at 9.22 µM] | activity change, negative = cytotoxic [8] 0.299% [at 11.5 µM] | activity change, negative = cytotoxic [6] -4.54% [at 9.22 µM] | activity change, negative = cytotoxic [7] -0.365% [at 9.22 µM]

Cc1ccc(C(C)C)cc2c(C)ccc1-2
inactive: Potency [1] | Potency [2] | Potency [3] | Potency [4] | Potency [5] | Potency [8] | Potency [6] | Potency [7]

O=S(=O)(O)c1cc(I)c(O)c2ncccc12
inactive: Potency [1] | Potency [2] | Potency [3] | Potency [4] | Potency [5] | Potency [6] | Potency [7]

COc1ccc2[nH]c(S(=O)Cc3ncc(C)c(OC)c3C)nc2n1 (stereo not given)
inactive: Potency [1] | Potency [2] | Potency [3] | Potency [4] | Potency [5] | Potency [6] | Potency [7]

O=c1cc(CO)occ1O
inactive: Potency [1] | Potency [2] | Potency [3] | Potency [4] | Potency [5] | Potency [8] | Potency [6] | Potency [7]

NCCNCCNCCN
inactive: Potency [1] | Potency [2] | Potency [4] | Potency [5] | Potency [6] | Potency [7]

Oc1ccc(C(O)CNCCCCCCNCC(O)c2ccc(O)c(O)c2)cc1O (stereo not given)
inactive: Potency [1] | Potency [2] | Potency [3] | Potency [5] | Potency [6] | Potency [7]

Cc1cccc(C)c1NC(=O)CN(CC(=O)O)CC(=O)O
inactive: Potency [1] | Potency [3] | Potency [4] | Potency [5] | Potency [8] | Potency [6] | Potency [7]

c1ccc(CN(CC2=NCCN2)c2ccccc2)cc1
inactive: Potency [1] | Potency [2] | Potency [4] | Potency [5] | Potency [8] | Potency [6] | Potency [7]

CC1(C)[C@@H]2CC[C@@]1(C)C(=O)C2
inactive: Potency [1] | Potency [3] | Potency [4] | Potency [5] | Potency [8] | Potency [6] | Potency [7]

O=C(O)CN1C(=O)c2cccc3cccc(c23)C1=O
inactive: Potency [1] | Potency [2] | Potency [3] | Potency [5] | Potency [6] | Potency [7]

CCCCCCCCCCCCOS(=O)(=O)O
inactive: Potency [1] | Potency [3] | Potency [4] | Potency [5] | Potency [8] | Potency [6] | Potency [7]

CCCCC/C(C=O)=C\c1ccccc1
inactive: Potency [1] | Potency [2] | Potency [4] | Potency [5] | Potency [6] | Potency [7]

CC(=O)Nc1ccc(/C=N/NC(N)=S)cc1
inactive: Potency [1] | Potency [3] | Potency [4] | Potency [5] | Potency [8] | Potency [6] | Potency [7]

OCC(O)CN1CCN(c2ccccc2)CC1 (stereo not given)
inactive: Potency [1] | Potency [2] | Potency [4] | Potency [5] | Potency [8] | Potency [6] | Potency [7]

CCN(CC)CCSC(=O)C(c1ccccc1)c1ccccc1
inactive: Potency [1] | Potency [2] | Potency [7]
active: Potency [4] 21.1 µM | Potency [6] 23.7 µM

O=C1O[C@H]([C@@H](O)CO)C(O)=C1O
inactive: Potency [1] | Potency [2] | Potency [4] | Potency [5] | Potency [6] | Potency [7]

O=C(O)CC(O)C(=O)O (stereo not given)
inactive: Potency [1] | Potency [2] | Potency [4] | Potency [5] | Potency [8] | Potency [6] | Potency [7]

CN1[C@@H]2CC(OC(=O)[C@H](CO)c3ccccc3)C[C@H]1[C@@H]1O[C@@H]12 (stereo not given in full)
inactive: Potency [1] | Potency [3] | Potency [4] | Potency [5] | Potency [8] | Potency [6] | Potency [7]

O=C1NS(=O)(=O)c2ccccc21
inactive: Potency [1] | Potency [2] | Potency [4] | Potency [5] | Potency [6] | Potency [7]

CCN(CC)CCNC(C(=O)OCCC(C)C)c1ccccc1 (stereo not given)
inactive: Potency [1] | Potency [3] | Potency [4] | Potency [5] | Potency [8] | Potency [6] | Potency [7]

O=C1OC(OC(=O)c2cccnc2Nc2cccc(C(F)(F)F)c2)c2ccccc21 (stereo not given)
inactive: Potency [1] | Potency [2] | Potency [3] | Potency [6] | Potency [7]

CCCCOC(=O)c1ccc(O)cc1
inactive: Potency [1] | Potency [2] | Potency [3] | Potency [5] | Potency [6] | Potency [7]

CC1(C)OC(=O)NC1=O
inactive: Potency [1] | Potency [3] | Potency [4] | Potency [5] | Potency [8] | Potency [6] | Potency [7]

CS(=O)(=O)c1ccc([C@@H](O)[C@@H](CF)NC(=O)C(Cl)Cl)cc1
inactive: Potency [1] | Potency [2] | Potency [4] | Potency [5] | Potency [8] | Potency [6] | Potency [7]

C[C@H](N)[C@H](O)c1cccc(O)c1
inactive: Potency [1] | Potency [2] | Potency [4] | Potency [5] | Potency [8] | Potency [6] | Potency [7]

c1ccc2c(CC3=NCCN3)cccc2c1
inactive: Potency [1] | Potency [2] | Potency [4] | Potency [8] | Potency [6] | Potency [7]

CCOc1ccc2ccccc2c1C(=O)N[C@@H]1C(=O)N2[C@@H]1SC(C)(C)[C@@H]2C(=O)O
inactive: Potency [1] | Potency [2] | Potency [4] | Potency [5] | Potency [8] | Potency [6] | Potency [7]

C[C@@H]1CN(c2c(F)c(F)c3c(=O)c(C(=O)O)cn(C4CC4)c3c2F)C[C@H](C)N1
inactive: Potency [1] | Potency [3] | Potency [4] | Potency [5] | Potency [8] | Potency [6] | Potency [7]

CC1(C)Oc2ccc(C#N)cc2[C@@H](N2CCCC2=O)[C@@H]1O
inactive: Potency [1] | Potency [2] | Potency [4] | Potency [5] | Potency [8] | Potency [6] | Potency [7]

CC1=C(C/C=C(\C)CCC[C@H](C)CCC[C@H](C)CCCC(C)C)C(=O)c2ccccc2C1=O
inactive: Potency [1] | Potency [2] | Potency [4] | Potency [5] | Potency [8] | Potency [6] | Potency [7]

O=C(O)[C@H](O)c1ccccc1
inactive: Potency [1] | Potency [2] | Potency [4] | Potency [5] | Potency [6] | Potency [7]

C/C(=C(\CCOP(=O)(O)O)SC(=O)c1ccccc1)N(C=O)Cc1cnc(C)nc1N
inactive: activity change, negative = cytotoxic [1] 9.22% [at 4.81 µM] | activity change, negative = cytotoxic [2] 7.92% [at 4.84 µM] | activity change, negative = cytotoxic [4] -0.171% [at 4.84 µM] | activity change, negative = cytotoxic [5] -16.7% [at 4.84 µM] | activity change, negative = cytotoxic [6] 16.5% [at 4.84 µM] | activity change, negative = cytotoxic [7] 14.8% [at 4.84 µM]

O=c1[nH]cnc2c1ncn2[C@@H]1O[C@H](CO)[C@@H](O)[C@H]1O
inactive: Potency [1] | Potency [2] | Potency [4] | Potency [5] | Potency [8] | Potency [6] | Potency [7]

CC1CC(OC(=O)C(O)c2ccccc2)CC(C)(C)N1C (stereo not given)
inactive: Potency [1] | Potency [2] | Potency [4] | Potency [5] | Potency [8] | Potency [6] | Potency [7]

CO/N=C(\C(=O)N[C@@H]1C(=O)N2C(C(=O)O)=C(CSc3nc(=O)c(O)nn3C)CS[C@H]12)c1csc(N)n1
inactive: Potency [1] | Potency [2] | Potency [4] | Potency [5] | Potency [6] | Potency [7]

CCCCCCCCCCCCCCCCCCOCC(O)CO (stereo not given)
inactive: Potency [1] | Potency [2] | Potency [4] | Potency [5] | Potency [8] | Potency [6] | Potency [7]

O=S(=O)(O)NC1CCCCC1
inactive: Potency [1] | Potency [2] | Potency [4] | Potency [5] | Potency [8] | Potency [6] | Potency [7]

COc1ccc2cc1Oc1cc3c(cc1OC)CC[N+](C)(C)[C@H]3Cc1ccc(cc1)Oc1c(OC)c(OC)cc3c1[C@@H](C2)[N+](C)(C)CC3
inactive: Potency [1] | Potency [2] | Potency [4] | Potency [5] | Potency [8] | Potency [6] | Potency [7]

Cc1ccc2nc(N)[nH]c(=O)c2c1Sc1ccncc1
active: Potency [1] 8.36 µM | Potency [5] 0.944 µM
inactive: Potency [7]

Cc1cc(O)cc2c1O[C@](C)(CCC[C@H](C)CCC[C@H](C)CCCC(C)C)CC2
inactive: Potency [1] | Potency [3] | Potency [4] | Potency [5] | Potency [6] | Potency [7]

COc1ccc2cc1Oc1ccc(cc1)C[C@H]1c3c(cc4c(c3Oc3cc5c(cc3OC)CCN(C)[C@@H]5C2)OCO4)CCN1C
inactive: Potency [2]
active: Potency [4] 13.3 µM | Potency [5] 15 µM | Potency [8] 17.4 µM

CC(O)COc1ccccc1 (stereo not given)
inactive: Potency [1] | Potency [3] | Potency [4] | Potency [6] | Potency [7]

O=C(Oc1ccccc1C(=O)O)c1ccccc1O
inactive: Potency [1] | Potency [3] | Potency [4] | Potency [5] | Potency [6] | Potency [7]
